Here are results for two molecules from the supplement of paper PMC8728848.

The full list was thinned out, with the strongest signals kept by preference.

What all share (assay): glycan array binding signal (z-score within array); higher = stronger binding
Common to all, as to conditions: glycan notation: IUPAC condensed, linker removed

One test concerns the target Fuc(a1-2)Gal(b1-4)Glc. The procedure, abridged: (§1)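 Glycan array binding is given as a within-array Z-score, which can be read as non-binding when negative. The arrays, 3228 of them, came from the Consortium for Functional Glycomics database and were retained only where the protein sequence was available. Z-scores were averaged across arrays of the same protein sequence at different concentrations or buffers and across linkers.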

The target of test [1] is Fuc(a1-2)Gal(b1-4)[Fuc(a1-3)]GalNAc(b1-3)Gal(b1-4)[Fuc(a1-3)]GlcNAc. The procedure, abridged: as §1
Test [2] addresses Fuc(a1-2)[Gal(a1-3)]Gal(b1-4)GlcNAc. An outline of the steps:
as §1

The target in test [3] is Fuc(a1-2)[GalNAc(a1-3)]Gal(b1-4)GlcNAc. An outline of the steps:
as §1

In test [4] the target is Fuc(a1-3)[Gal(b1-4)]GlcNAc(b1-4)Gal(b1-4)[Fuc(a1-3)]GlcNAc. An outline of the steps:
as §1

Another test deals with Fuc(a1-4)GlcNAc. The procedure, abridged: as §1
For another test, the target named is Gal(a1-3)Gal(b1-4)GlcNAc. An outline of the steps:
as §1

The target in the next test is Gal3S(b1-4)GlcNAc6S. The procedure, abridged: as §1
A further test concerns the target Gal3S6S(b1-4)GlcNAc. An outline of the steps: as §1
Another test deals with Gal3S6S(b1-4)GlcNAc6S. An outline of the steps: as §1
For a further test, the target named is Gal4S6S(b1-4)GlcNAc. The procedure, abridged:
as §1

The next test has as its target GalNAc(a1-3)Gal. An outline of the steps:
as §1

Test [5] addresses GlcNAc(b1-3)[GlcNAc(b1-4)][GlcNAc(b1-6)]GlcNAc. The procedure, abridged: as §1
In test [6] the target is GlcNAc(b1-4)[GlcNAc(b1-6)]GalNAc. The procedure, abridged: as §1
The target of the next test is Kdn(a2-3)Gal(b1-3)GlcNAc. The procedure, abridged:
as §1

Test [7] has as its target Man(a1-2)Man(a1-2)Man(a1-3)Man. An outline of the steps: as §1
The target of the next test is Man(b1-4)GlcNAc. The procedure, abridged: as §1
Test [8] has as its target Neu5Ac(a2-3)Gal(b1-3)[Fuc(a1-4)]GlcNAc(b1-3)Gal(b1-4)[Fuc(a1-3)]GlcNAc. The procedure, abridged:
as §1

Test [9] concerns the target Neu5Ac(a2-3)Gal(b1-4)GlcNAc(b1-3)Gal(b1-4)GlcNAc. The procedure, abridged: as §1
In test [10] the target is Neu5Ac(a2-3)Gal(b1-4)[Fuc(a1-3)]GlcNAc(b1-3)Gal(b1-4)[Fuc(a1-3)]GlcNAc(b1-3)Gal(b1-4)[Fuc(a1-3)]GlcNAc. The procedure, abridged: as §1
The target in test [11] is Neu5Ac(a2-6)GalNAc(b1-4)GlcNAc. The procedure, abridged: as §1
Test [12] addresses Neu5Gc(a2-6)Gal(b1-4)GlcNAc. The procedure, abridged:
as §1

The target in another test is Neu5Gc(a2-6)GalNAc. An outline of the steps: as §1
Test [13] has as its target Fuc(a1-2)Gal(b1-4)[Fuc(a1-3)]GlcNAc(b1-3)Gal(b1-4)[Fuc(a1-3)]GlcNAc. The procedure, abridged: as §1
For the next test, the target named is Fuc(a1-2)GlcNAc. An outline of the steps: as §1
The target in test [14] is Fuc(a1-2)[GalNAc(b1-3)]Gal. An outline of the steps:
as §1

A further test deals with Fuc(b1-3)GlcNAc. An outline of the steps: as §1
The target of test [15] is Gal(b1-3)[Fuc(a1-4)]GlcNAc. An outline of the steps:
as §1

Test [16] deals with Gal(b1-4)GalNAc(a1-3)[Fuc(a1-2)]Gal(b1-4)GlcNAc. The procedure, abridged:
as §1

The next test concerns the target Gal(b1-4)Glc6S. The procedure, abridged: as §1
For test [17], the target named is Gal(b1-4)GlcNAc(b1-2)Man(a1-3)[Gal(b1-4)GlcNAc(b1-2)Man(a1-6)]Man(b1-4)GlcNAc(b1-4)GlcNAc. An outline of the steps: as §1
The target of test [18] is Gal(b1-4)GlcNAc(b1-6)[Gal(b1-3)]GalNAc. The procedure, abridged:
as §1

Another test addresses Gal3S(b1-4)Glc. An outline of the steps:
as §1

A further test deals with Gal6S(b1-4)Glc6S. An outline of the steps:
as §1

The target in a further test is GlcNAc(b1-3)Gal. An outline of the steps:
as §1

The target of test [19] is Neu5Ac(a2-3)Gal(b1-4)[Fuc(a1-3)]GlcNAc(b1-3)Gal. An outline of the steps:
as §1

Test [20] concerns the target Neu5Ac(a2-8)Neu5Ac(a2-8)Neu5Ac(a2-3)[GalNAc(b1-4)]Gal(b1-4)Glc. The procedure, abridged:
as §1

B1: HMGB1 (Homo sapiens), P09429 (protein)
chain: MGKGDPKKPRGKMSSYAFFVQTCREEHKKKHPDASVNFSEFSKKCSERWKTMSAKEKGKFEDMAKADKARYEREMKTYIPPKGETKKKFKDPNAPKRPPSAFFLFCSEYRPKIKGEHPGLSIGDVAKKLGEMWNNTAADDKQPYEKKAAKLKEKYEKDIAAYRAKGKPDAAKKGVVKAEKSKKKKEEEEDEEDEEDEEEEEDEEDEDEEEDDDDE
As to B1, the “glycan array binding signal (z-score)” value with Fuc(a1-2)Gal(b1-4)Glc is -0.488; in [1], -0.246; in test [2] it was -0.3; in [3], -0.269; in test [4], -0.39; with Fuc(a1-4)GlcNAc, -0.341. Moreover, the “glycan array binding signal (z-score)” value with Gal(a1-3)Gal(b1-4)GlcNAc was -0.418; with Gal3S(b1-4)GlcNAc6S, 3.64; with Gal3S6S(b1-4)GlcNAc it was 3.32; with Gal3S6S(b1-4)GlcNAc6S, 4.75; in the test with Gal4S6S(b1-4)GlcNAc it was 3.25; with GalNAc(a1-3)Gal, -0.403. In addition, the “glycan array binding signal (z-score)” value in [5] is -0.309; in test [6], -0.433; with Kdn(a2-3)Gal(b1-3)GlcNAc, -0.363; in test [7], -0.413; with Man(b1-4)GlcNAc, 0.327; in test [8], 0.178. The “glycan array binding signal (z-score)” value in [9] is 0.045; in test [10], -0.332; in test [11], 0.028; in test [12] it was 0.015; with Neu5Gc(a2-6)GalNAc it was -0.195.

B2: DCIR (Homo sapiens), Q9UMR7 (protein)
chain: MTSEITYAEVRFKNEFKSSGINTASSAASKERTAPHKSNTGFPKLLCASLLIFFLLLAISFFIAFVIFFQKYSQLLEKKTTKELVHTTLECVKKNMPVEETAWSCCPKNWKSFSSNCYFISTESASWQDSEKDCARMEAHLLVINTQEEQDFIFQNLQEESAYFVGLSDPEGQRHWQWVDQTPYNESSTFWHPREPSDPNERCVVLNFRKSPKRWGWNDVNCLGPQRSVCEMMKIHL
For the molecule B2, the “glycan array binding signal (z-score)” value in the test with Fuc(a1-2)Gal(b1-4)Glc was -0.479; in test [13], -0.367; with Fuc(a1-2)GlcNAc, -0.484; in [14], -0.31; in test [4], 0.076; with Fuc(b1-3)GlcNAc it was -0.551. The “glycan array binding signal (z-score)” value is 0.183 with Gal(a1-3)Gal(b1-4)GlcNAc; -0.359 in [15]; -0.129 in test [16]; 0.19 in the test with Gal(b1-4)Glc6S; 4.96 in test [17]; -0.161 in [18]. Also, the “glycan array binding signal (z-score)” value with Gal3S(b1-4)Glc is -0.426; with Gal3S(b1-4)GlcNAc6S, 5.68; in the test with Gal3S6S(b1-4)GlcNAc6S, 7.43; in the test with Gal6S(b1-4)Glc6S it was 4.52; in the test with GlcNAc(b1-3)Gal, -0.245; in test [19], -0.071. The “glycan array binding signal (z-score)” value in test [10] was -0.372; in test [20], -0.052.
